Compounds with a hit are over-represented: about 19% of the library has one in this group of screens.
TDP1 cell noCPT – qHTS for Inhibitors of human tyrosyl-DNA phosphodiesterase 1 (TDP1): qHTS in cells in absence of CPT; actives 15% (n = 420,000); DT40 Tdp1-/- hTDP1 cells, no CPT, ATP luminescence, 48 h; AID 686978, 2013; Potency, µM (top dose mostly 46.2 µM), for inactives: at the highest dose activity change, negative = growth inhibition, actives largely listed as inhibitors; also: potency is read from the fitted curve at half-maximal effect; nearly all actives have a fitted effect of over 55% in size
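DT40 Tdp1-/-;hTDP1 cells, no CPT (DMSO vehicle only), 400 cells/well; compounds pin-transferred; ≥48 hr, 37 °C; CellTiter-Glo 30 min RT dark, luminescence read.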
HT1080 IDH1KD tx – toxicity to HT-1080 IDH1 knockdown cells (counter line) | HT-1080 IDH1 knockdown viability, ATP luminescence, 48 h | Potency, µM (series often up to 46.1 µM), for inactives: at the highest dose activity, negative = toxicity, most hits filed as cytotoxic | actives 2% (n = 360,000) | AID 686971;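 also: potency is read from the fitted curve at half-maximal effect; 0% = DMSO wells and -100% = cell-free medium wells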
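Knockdown cells (IDH1KD HT-1080) received compounds 2 h after plating at 750 cells/well and were kept 48 h at 37 °C in 5% FBS RPMI. A CellTiter-Glo luminescence read gave % activity for curve fitting.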
ELG1 DNA repair – blocks ELG1-dependent DNA repair in HEK293T cells; HEK293T ELG1-luciferase reporter, luminescence, 16 h; DNA damage induced by 5-fluorouridine; Potency, µM (doses to about 46.1 µM), inactives show at the highest dose activity change, negative = inhibition, hits mostly inhibitors; actives 2.3% (n = 330,000); AID 504467; also: potency is read from the fitted curve at half-maximal effect; nearly all actives have a fitted effect of over 55% in size
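5-Fluorouridine DNA damage + compound/DMSO, 2,000 cells/well, 16 h, 37 °C/5% CO2. ONE-Glo, 30 min RT, luminescence. Readout = decrease in reporter signal.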
HT1080NT lethal – kills 2HG-producing HT-1080-NT fibrosarcoma cells | HT-1080-NT fibrosarcoma viability, CellTiter-Glo ATP luminescence, 48 h | Potency, µM (doses to about 46.1 µM), without a hit: at the top dose activity, negative = less viability, hits mostly cytotoxic | actives 1.6% (n = 360,000) | AID 686970;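 also: NT is the 2HG producing partner of a matched IDH1 knockdown line; potency is read from the fitted curve at half-maximal effect; 0% = DMSO-treated cells and -100% = media-only wells without cells; nearly all actives have a fitted effect of over 55% in size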
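Read-out is CellTiter-Glo luminescence after 10 minutes at room temperature, following 48 hours' compound treatment of HT-1080-NT cells (750 cells/well, RPMI, 5% FBS, 37 degrees C).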
TDP1 cell CPT – growth inhibition of DT40 Tdp1-/-;hTDP1 cells with camptothecin (screen for TDP1 inhibitors) | Potency, µM (highest dose often 46.2 µM), for the others: at the highest dose activity change, negative = growth inhibition, actives largely listed as inhibitors | chicken DT40 Tdp1-/-;hTDP1 cells + 20 nM CPT, ATP luminescence, 48 h | actives 12% (n = 420,000); also: potency is read from the fitted curve at half-maximal effect; nearly all actives have a fitted effect of over 55% in size
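Chicken DT40 Tdp1-/- cells complemented with human TDP1, 400 cells/well, exposed to compounds plus 20 nM camptothecin for at least 48 h at 37 C; viability read as ATP content by CellTiter-Glo luminescence.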
IL1B secr inh – inhibitors of inflammasome signaling (IL-1 beta secretion); activity change, % at 57.5 µM; actives 4.7% (n = 360,000); THP-1 LPS/ATP IL-1B secretion, AlphaLISA, 16 h; stronger effect = lower value; in the data active = activity change below about -50%; inconclusive = mostly about -30% to -49%
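Secreted IL-1B measured by AlphaLISA bead assay after 16 h compound exposure of THP-1 cells; compounds (final up to 57.5 uM) added 1 h before LPS (250 ng/mL) and ATP (1.25 mM) stimulation; lower signal means less secretion.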
An asterisk follows results filed as active; [ ] = remark or other dose. Unless noted, calls follow the shape of the dose curve; as a rule, active = well fitted curve in the direction sought with a large enough effect; inconclusive = small, poorly fitted or top-dose-only effect, or another doubt; inactive = no such curve, though single readings can be large; an effect the other way counts as inactive or inconclusive. Unless noted, % is scaled to controls: 0 for no effect and ±100 for the full control effect.

What do the screens show for `CC[N+](CC)(CC#Cc1ccccc1)CC#Cc1ccccc1`?
TDP1 cell noCPT: 2.06µM*; HT1080 IDH1KD tx: -27.9%; ELG1 DNA repair: inconclusive; HT1080NT lethal: inconclusive; TDP1 cell CPT: 2.59µM*; IL1B secr inh: -80.7*

Results for CO[C@H]1C[C@@H]2CC[C@@H](C)[C@@](O)(O2)C(=O)C(=O)N2CCCC[C@H]2C(=O)O[C@H]([C@H](C)C[C@@H]2CC[C@@H](O)[C@H](OC)C2)CC(=O)[C@H](C)/C=C(/C)[C@@H](O)[C@@H](OC)C(=O)[C@H](C)C[C@H](C)C=C/C=C\C=C/1C ?
TDP1 cell noCPT: inconclusive; TDP1 cell CPT: 3.98µM*

Results for Cc1cccc(Nc2ncnc3c2cnn3C)c1C ?
TDP1 cell noCPT: inconclusive; TDP1 cell CPT: -24.5%

What do the screens show for `COc1cccc(Cn2c(=O)c(-c3cccc(C#N)c3)nc3cnc(N4CCOCC4)nc32)c1`?
TDP1 cell noCPT: 0.9%; TDP1 cell CPT: -5.7%

Results for Cc1csc(SCC(=O)Nc2ccc(C)c(F)c2)n1 ?
TDP1 cell noCPT: inconclusive; HT1080 IDH1KD tx: 8.9%; ELG1 DNA repair: inconclusive; HT1080NT lethal: 14.2%; TDP1 cell CPT: -6.0%; IL1B secr inh: 7.7

What do the screens show for `O=C(C[n+]1cccc2ccccc21)c1ccc(Br)cc1`?
TDP1 cell noCPT: inconclusive; HT1080 IDH1KD tx: -17.2%; ELG1 DNA repair: -2.3%; HT1080NT lethal: -19.1%; TDP1 cell CPT: inconclusive; IL1B secr inh: -13.6

Results for O=C1NC(=O)[C@H]2[C@@H]1[C@@H]1C=C[C@H]2C1 ?
TDP1 cell noCPT: 0.2%; TDP1 cell CPT: 8.6%

How did COc1ccc(-n2c(=O)c3ccc(C(=O)NCc4ccc(C)cc4)cc3n(Cc3ccc(Cl)cc3)c2=O)cc1 do in these assays?
TDP1 cell noCPT: -8.9%; TDP1 cell CPT: -5.9%

How did CS(=O)(=O)c1ccc(Sc2nc3ccccc3[nH]2)c([N+](=O)[O-])c1 do in these assays?
TDP1 cell noCPT: inconclusive; HT1080 IDH1KD tx: -3.9%; ELG1 DNA repair: 0.0%; HT1080NT lethal: -0.6%; TDP1 cell CPT: inconclusive; IL1B secr inh: inconclusive

How did COc1cccc(CN(C)CC2CCCN(CCc3ccccc3C)C2)c1 (stereo unspecified) do in these assays?
TDP1 cell noCPT: 18.4µM*; HT1080 IDH1KD tx: inconclusive; ELG1 DNA repair: -20.8%; HT1080NT lethal: inconclusive; TDP1 cell CPT: inconclusive; IL1B secr inh: -25.5

What do the screens show for `O=C(CSc1nc(-c2ccco2)cc(C(F)(F)F)n1)Nc1ccc(C(=O)N2CCCCC2)cc1`?
TDP1 cell noCPT: 6.51µM*; HT1080 IDH1KD tx: 0.4%; ELG1 DNA repair: 4.61µM*; HT1080NT lethal: 0.2%; TDP1 cell CPT: 7.31µM*; IL1B secr inh: 7.2

How did O=C(O)c1ccc(B(O)O)cc1 do in these assays?
TDP1 cell noCPT: inconclusive; TDP1 cell CPT: -34.4%

What do the screens show for `Cc1ccc(-c2[nH]ncc2/C=C(\C#N)C(=O)NC2CCCCC2)cc1`?
TDP1 cell noCPT: 20.6µM*; HT1080 IDH1KD tx: inconclusive; ELG1 DNA repair: 9.2µM*; HT1080NT lethal: inconclusive; TDP1 cell CPT: inconclusive; IL1B secr inh: -58.8*

Results for Cc1cccc2c1N(CCCOc1ccccc1)C(=O)C2=O ?
TDP1 cell noCPT: 16.4µM*; HT1080 IDH1KD tx: 0.3%; ELG1 DNA repair: -5.0%; HT1080NT lethal: 1.5%; TDP1 cell CPT: 9.2µM*; IL1B secr inh: -6.3

What do the screens show for `CC1CCN(c2ccc3c(c2)S(=O)(=O)c2cccc(C(=O)NC4CCCCC4)c2C3=O)CC1`?
TDP1 cell noCPT: 16.4µM*; HT1080 IDH1KD tx: -10.2%; ELG1 DNA repair: -16.2%; HT1080NT lethal: -41.0%; TDP1 cell CPT: 16.4µM*; IL1B secr inh: 19.2

Results for CCOc1ccc(-n2cc(C(=O)Nc3ccc(Cl)cn3)c3cc(OC)c(OC)cc3c2=O)cc1 ?
TDP1 cell noCPT: -27.4%; HT1080 IDH1KD tx: 0.8%; ELG1 DNA repair: 7.5%; HT1080NT lethal: -7.0%; TDP1 cell CPT: 2.91µM*; IL1B secr inh: -5.3

Results for O=C(NCCCC1CCCC1)C1CCC(=O)N(Cc2cccc(F)c2)C1 (stereo unspecified) ?
TDP1 cell noCPT: -27.2%; HT1080 IDH1KD tx: -7.8%; ELG1 DNA repair: 6.2%; HT1080NT lethal: -16.0%; TDP1 cell CPT: inconclusive; IL1B secr inh: 15.7

What do the screens show for `CC(O)(c1ccc(F)c(F)c1)c1nc(-c2ccoc2)cs1` (stereo unspecified)?
TDP1 cell noCPT: inconclusive; HT1080 IDH1KD tx: -27.9%; HT1080NT lethal: -15.0%; TDP1 cell CPT: inconclusive; IL1B secr inh: -17.1

How did Cc1ccc(Cn2c(C)nc3ccc([N+](=O)[O-])cc3c2=O)cc1 do in these assays?
TDP1 cell noCPT: 20.6µM*; HT1080 IDH1KD tx: -0.2%; ELG1 DNA repair: inconclusive; HT1080NT lethal: -2.0%; TDP1 cell CPT: 18.4µM*; IL1B secr inh: -12.8

Results for Cc1cccc(NC(=S)NC(=O)/C=C/c2ccco2)c1 ?
TDP1 cell noCPT: inconclusive; HT1080 IDH1KD tx: inconclusive; ELG1 DNA repair: inconclusive; HT1080NT lethal: inconclusive; TDP1 cell CPT: 3.26µM*; IL1B secr inh: 4.0

How did COCCNC(=O)C1CCC(CNS(=O)(=O)c2ccc3c(c2)CC(C)N3C(=O)C2CC2)CC1 (stereo unspecified) do in these assays?
TDP1 cell noCPT: -0.8%; HT1080 IDH1KD tx: 3.1%; ELG1 DNA repair: -1.0%; HT1080NT lethal: 6.9%; TDP1 cell CPT: -6.3%; IL1B secr inh: -18.3

What do the screens show for `OCC1OC(n2cnc3c(SCc4ccccc4)nc(F)nc32)C(O)C1O` (stereo unspecified)?
TDP1 cell noCPT: -12.8%; HT1080 IDH1KD tx: -4.4%; HT1080NT lethal: -10.2%; TDP1 cell CPT: -26.2%; IL1B secr inh: 9.5

Results for O=C(Nc1ccc(OC(F)(F)F)cc1)C1CCCN(S(=O)(=O)c2cccnc2)C1 (stereo unspecified) ?
TDP1 cell noCPT: 13µM*; HT1080 IDH1KD tx: inconclusive; ELG1 DNA repair: inconclusive; HT1080NT lethal: -20.5%; TDP1 cell CPT: 18.4µM*; IL1B secr inh: 7.2

High-throughput results as filed in PubChem.
